Common to all, as to assay: NCI-60 one-dose screen, 48 h (100 = growth as untreated, 0 = no growth, -100 = all killed)
Test [1] has as its system A549/ATCC NSCLC. The conditions noted are these: 10 µM unless noted.
In test [2] the test system is DU-145 prostate. The conditions noted are these: 10 µM unless noted.
Test [3] concerns K-562 leukemia. Conditions: 10 µM unless noted.
Test [4] has as its system RXF 393 renal. The conditions noted are these: 10 µM unless noted.
The subject of test [5] is SF-295 CNS. The conditions noted are these: 10 µM unless noted.
Test [6] concerns UACC-257 melanoma. The conditions noted are these: 10 µM unless noted.
Test [7] deals with HT29 colon. Conditions: 10 µM unless noted.
For test [8], the system named is SNB-75 CNS. The conditions noted are these: 10 µM unless noted.
The subject of test [9] is SK-MEL-2 melanoma. Conditions: 10 µM unless noted.
Test [10] deals with ACHN renal. The conditions noted are these: 10 µM unless noted.
In test [11] the test system is CAKI-1 renal. The conditions noted are these: 10 µM unless noted.
For test [12], the system named is A498 renal. The conditions noted are these: 10 µM unless noted.
The subject of test [13] is HL-60(TB) leukemia. Conditions: 10 µM unless noted.
In test [14] the test system is OVCAR-5 ovarian. The conditions noted are these: 10 µM unless noted.
In test [15] the test system is OVCAR-4 ovarian. The conditions noted are these: 10 µM unless noted.
In test [16] the test system is SK-OV-3 ovarian. The conditions noted are these: 10 µM unless noted.
Test [17] concerns HS 578T breast. The conditions noted are these: 10 µM unless noted.
Test [18] relates to NCI/ADR-RES ovarian. Conditions: 10 µM unless noted.
Test [19] has as its system T-47D breast. The conditions noted are these: 10 µM unless noted.
Test [20] relates to BT-549 breast. Conditions: 10 µM.

The panel holds about 83,000 compounds, 20% with a hit somewhere; the sample as a whole holds those more often.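 48-hour exposure, single concentration, 96-well plates; percent growth endpoint where 0 means no net growth. Active: below 10.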 Values without a mark were called inactive. Activity calls are given as the source filed them.

As to `ClCCN(CCCl)c1nc(Cl)c(C2CC(c3ccc(Cl)cc3)=NN2c2cc(Cl)cc(Cl)c2)s1` (stereo unspecified), the growth in test [1] is 97.7%; in test [2], 116%; in test [3], 91.7%; in test [4] it was 119%; in test [5], 101%; in [6] it was 94.4%. Besides, the growth in test [7] is 94.4%; in [8] it was 97.7%; in [9], 96.3%; in test [10], 106%; in test [11], 82.9%; in test [12] it was 101%. The growth is 104% in test [13]; 108% in test [14]; 99.7% in test [15]; 87.1% in test [16]; 89.7% in test [17]; 114% in test [18]. Besides, the growth in [19] is 98.8%; in test [20], 103%.
As for `COc1cc(C2(C#N)CCN(C)CC2)cc(OC)c1OC`, the growth is 88.8% in [1]; 113% in [2]; 97.5% in [3]; 114% in test [4]; 98.8% in [5]; 108% in [6]. The growth in test [7] is 101%; in [8] it was 84.9%; in [9], 109%; in test [10], 98.5%; in test [11] it was 79.1%; in test [12], 88.4%. Also, the growth is 95% in test [13]; 97.5% in test [14]; 104% in test [15]; 105% in test [16]; 100% in test [17]; 104% in [18]. The values for the growth in [19] and in [20] were 98.1% and 101%, respectively.
In the case of `NC(=O)SCC(=O)Nc1ccc([As](=O)(O)O)cc1`, the growth is 85.9% in [1]; 101% in [2]; 75.5% in test [3]; 95.7% in test [4]; 111% in [5]; 74.1% in test [6]. The growth is 93.7% in test [7]; 96.6% in [8]; 73.3% in test [9]; 100% in [10]; 109% in test [11]; 113% in test [12]. The growth is 56.9% in test [13]; 125% in test [14]; 99.8% in [15]; 135% in [16]; 82.3% in test [17]; 86.4% in test [18]. Moreover, the growth is 112% in test [19] and 92% in test [20].
With `O=[N+]([O-])c1cccc([As]=[As]c2cccc([N+](=O)[O-])c2)c1` (stereo unspecified), the growth in test [1] was -75.2% (active); in test [2] it was -100% (active); in test [3], -21.7% (active); in [4], -96.1% (active); in [6], -94.4% (active); in test [7] it was -61.6% (active). Moreover, the growth is -100% (active) in test [8]; -91.4% (active) in [9]; -100% (active) in test [10]; -95.9% (active) in test [11]; -98.8% (active) in test [12]; -57% (active) in test [13]. Also, the growth was -85.2% (active) in test [14]; -99.2% (active) in [15]; -100% (active) in test [16]; 6.73% (active) in test [17]; -1.16% (active) in test [18]; -58.3% (active) in test [19]. In addition, the growth in test [20] was -97.7% (active).
Take `O=C(O)c1cccc(CCl)c1`: the growth in test [1] was 96%; in test [2], 108%; in [3], 101%; in test [4], 112%; in test [6], 94.2%; in [7], 102%. Besides, the growth is 87.2% in test [8]; 103% in test [9]; 100% in [10]; 106% in test [11]; 117% in test [12]; 93.4% in test [13]. In addition, the growth in [14] was 102%; in test [15], 105%; in [16], 99.7%; in test [18], 103%; in test [19] it was 96.3%; in [20], 96.6%.
For the molecule `S=P(N1CCCCCC1)(N1CC1)N1CC1`, the growth in test [1] was 104%; in [2], 112%; in test [3], 97%; in test [4], 124%; in test [5], 117%; in test [6], 106%. Also, the growth in test [7] was 101%; in test [8] it was 98.7%; in test [9], 97.9%; in test [10] it was 104%; in test [11] it was 96.3%; in test [12], 107%. The growth in [13] was 84.3%; in test [14], 107%; in test [15] it was 117%; in test [16] it was 93.9%; in [17], 122%; in [18], 104%. The growth in [19] was 94.5%; in test [20], 102%.
Consider `COC1=CC(=O)OC(CCc2ccc3c(c2)OCO3)C1` (stereo unspecified), for which the growth was 96% in test [1]; 122% in [2]; 122% in [3]; 70.2% in test [4]; 116% in [5]; 97.8% in test [6]. In addition, the growth in test [7] is 97.1%; in test [8] it was 96.3%; in test [9], 97.4%; in test [10], 107%; in [11] it was 120%; in test [12], 101%. The growth was 113% in test [13]; 101% in test [14]; 106% in [15]; 112% in test [16]; 109% in test [17]; 120% in [18]. Besides, the growth in test [19] was 94.7%; in [20], 92.5%.
`CC(CC(C#N)(c1ccccc1)c1ccccc1)N1CCOCC1` (stereo unspecified): the growth in [1] is 95.6%; in [2], 105%; in test [3] it was 83.5%; in test [4], 112%; in [6], 106%; in [7], 106%. Moreover, the growth in test [8] is 104%; in [9], 101%; in [10], 102%; in [11], 92.9%; in test [12], 88.8%; in [13], 86.4%. For the same molecule, the growth in [14] is 89.5%; in test [15], 108%; in test [16], 109%; in [17], 111%; in test [18], 106%; in test [19], 90%. Moreover, the growth in test [20] is 111%.

(Values after PubChem BioAssay (NCI).)
